According to PubChem BioAssay (Tox21):
Several values for one entry are separate records, joined by “and”; a condition that tells them apart may be missing. Equal entries are not always repeated. Records with an inconclusive call do not appear. Entries that show only a call come without a potency. Activity calls are given as the source filed them. Calls follow the shape of the dose curve; as a rule, active = well fitted cell-killing curve with a large enough effect in the repeat runs; inconclusive = weak or mixed curves, or effect the other way; inactive = flat fitted curve, though single readings scatter.
Potency is read from the fitted curve at half-maximal effect.

Experiment: cAMP Responsive Elements (CRE) small molecule agonists, cell-based qHTS assay: qHTS cell viability counter screen (AID 2060914); also: nearly all actives have a fitted effect of over 50% in size
Conditions: CRE-bla HEK293T viability, CellTiter-Glo luminescence, 5 h; series mostly up to 92.4 µM
In short: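 In the same wells as the reporter read, viability of CRE-bla HEK 293T cells was quantified by CellTiter-Glo luminescence after a 3 h compound exposure.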
With `Oc1ccc(-c2ccccc2)c(Cl)c1` the Potency was “inactive”. For `COc1cc(OC)nc(NC(=O)NS(=O)(=O)Nc2ccccc2C(=O)N(C)C)n1`, the Potency was “inactive”. In the case of `CCC1CCC(CCC(=O)O)C1` (centres undefined), the Potency is reported as “inactive”. For `OCCNCCO`, the Potency was “inactive”. In the case of `OCC1CCC(CO)CC1` (centres undefined), the Potency is reported as “inactive”. In the case of `CC1(C)CCC[C@]2(C)[C@H]3CC(=O)O[C@]3(C)CC[C@@H]12`, the Potency is reported as “inactive”. For `CCO[Si](C)(OCC)OCC`, the Potency was “inactive”. In the case of `c1ccc2[nH]c(-c3cscn3)nc2c1`, the Potency is reported as “inactive”. In the case of `CC(Cl)C(Cl)Cl` (centres undefined), the Potency is reported as “inactive”. In the case of `NC(=O)c1ccccc1[N+](=O)[O-]`, the Potency is reported as “inactive”. In the case of `CC(C)(C)c1ccc(N)cc1`, the Potency is reported as “inactive”. With `O=S(=O)(O)c1ccc2nc(-c3ccccc3)[nH]c2c1` the Potency was 29.1 µM (active) and 21.1 µM (active). With `C=CN1CCCCCC1=O` the Potency was “inactive”. For `CCCCCCOC(=O)C(C)C`, the Potency was “inactive”. In the case of `CC(CN(C)C)CN1c2ccccc2CCc2ccccc21` (centres undefined), the Potency is reported as “inactive”. For `O=[Si]=O`, the Potency was “inactive”. With `CCCCCCCC/C=C/CCCOC(C)=O` the Potency was “inactive”. With `CNC(=S)N(C)C` the Potency was “inactive”. For `COc1ccc(-c2nc3ccc(C4=NNC(=O)CC4C)cc3[nH]2)cc1` (centres undefined), the Potency was “inactive”. In the case of `C[N+]1([O-])CCOCC1`, the Potency is reported as “inactive”. For `O=C(O)c1ccc[n+]([O-])c1`, the Potency was “inactive”. With `CCCCCCCCOC(=O)c1cc(O)c(O)c(O)c1` the Potency was “inactive”. In the case of `CC(=O)OCC(=O)[C@@]1(O)[C@H](OC(C)=O)C[C@H]2[C@@H]3CCC4=CC(=O)C=C[C@]4(C)[C@@]3(F)[C@@H](O)C[C@@]21C`, the Potency is reported as “inactive”. With `CN(C)CCOC(=O)C(c1ccccc1)C1(O)CCCC1` (centres undefined) the Potency was “inactive”. With `CCOC(=O)COc1ccc2c(c1)CC(NCC(O)c1cccc(Cl)c1)CC2` (centres undefined) the Potency was “inactive”. In the case of `Nc1c(Cl)cc(Cl)cc1[N+](=O)[O-]`, the Potency is reported as “inactive”. For `O=CN(CCO)CCO`, the Potency was “inactive”. With `Cl[Si](Cl)(c1ccccc1)c1ccccc1` the Potency was “inactive”. With `c1ccc(SCCSc2ccccc2)cc1` the Potency was “inactive”. For `CCN(CCCc1ccccc1)CCCc1ccccc1`, the Potency was “inactive”. For `CC(=O)O[C@]1(C(C)=O)CC[C@H]2[C@@H]3C=C(Cl)C4=CC(=O)CC[C@]4(C)[C@H]3CC[C@@]21C`, the Potency was “inactive”. For `Clc1cc(Cl)c(Cl)c(Cl)c1Cl`, the Potency was “inactive”. For `CC(CCl)OC(C)CCl` (centres undefined), the Potency was “inactive”. With `O=C1[C@H]2CCCC[C@H]2C(=O)N1CCCCN1CCN(c2nsc3ccccc23)CC1` the Potency was “inactive”. In the case of `O=C(Nc1ccc(Oc2ccc(Cl)cc2)c(Cl)c1)c1cc(I)cc(I)c1O`, the Potency is reported as “inactive”. For `COc1cc(CCC(C)=O)ccc1O`, the Potency was “inactive”. For `O=C(Nc1cccc(C(F)(F)F)c1)c1cc(Br)cc(Br)c1O`, the Potency was 27.3 µM (active). For `Cc1cc(C)cc(O)c1`, the Potency was “inactive”. In the case of `CCOC(=O)Cc1cccc2ccccc12`, the Potency is reported as “inactive”.
